Experimental data as given in PubChem BioAssay AID463173 (ICCB-Longwood Screening Facility, Harvard Medical School, 2010).
About 1,700 (3.3%) of roughly 52,000 compounds were called active. The full list was thinned out, with actives kept by preference. Unmarked numbers belong to inactive results. No stated cut-off is given here; in the data, active means survival mostly below about 52% (no sharp cut-off); inactive means mostly above about 56%.

test system: Wild type; assay: S. aureus survival, RN4220 and DeltatarO strains – OD600, teichoic acid synthesis inhibitors, primary screen (AID 463173); conditions: S. aureus RN4220 wild type/DeltatarO growth, OD600, 18 h, active compounds read low, screened at 18.75 µg/mL (by protocol)

Row | Compound | survival
1 | Cc1nc2ccn(Cc3cccs3)c(=O)c2cc1C(=O)NCc1ccc(Cl)cc1 | 22%
2 | CCOc1ccc(NC(=O)CC2Nc3cccc4cccc(c34)NC2=O)cc1 (stereo not given) | 63%
3 | CC(=O)N1c2ccccc2N(C)C(=O)C1(C)C | 105%
4 | COc1ccc(CC(=O)NCCc2csc(-c3ccc(C(F)(F)F)cc3)n2)cc1 | -6% (active)
5 | O=C(Nc1ccccc1C(F)(F)F)N1CC=C(c2c[nH]c3ccccc23)CC1 | 127%
6 | O=C(CN1C(=O)COc2ccc(S(=O)(=O)N3CCOCC3)cc21)NCc1ccc(Cl)cc1 | 78%
7 | O=C(CC12CC3CC(CC(C3)C1)C2)N1CCCOC1 | 114%
8 | Cn1c(=O)oc2cc(S(=O)(=O)N3CCCC(C(=O)NCCc4ccc(Cl)cc4)C3)ccc21 (stereo not given) | 90%
9 | CC(=O)Nc1ccc(OCC(O)CN2CCN(c3ccc(C)c(Cl)c3)CC2)cc1 (stereo not given) | 98%
10 | CCOc1ccc(C(=O)CSc2nnc3cc(C)c4ccccc4n23)cc1 | 85%
11 | O=C(CSc1nc2cc(C(=O)NC3CCCC3)ccc2c(=O)n1CC1CCCO1)c1cccc(Cl)c1 (stereo not given) | -3% (active)
12 | CCOC(=O)c1c(NC(=O)c2ccccc2OCC)sc2c1CCC(CC)C2 (stereo not given) | -1% (active)
13 | COc1ccc(CNC(=O)c2ccc(-c3nc(CSc4ccc(C)cc4)c(C)o3)cc2)cc1OC | -3% (active)
14 | COc1cccc(-c2nc(CSCC(=O)NCCc3ccc(Cl)cc3)c(C)o2)c1 | -1% (active)
15 | O=C(CCSCc1ccccc1Cl)N1CCN(c2cccc(Cl)c2)CC1 | 75%
16 | Cc1cc(Nc2ccc(C(=O)O)c(O)c2)n2ncnc2n1 | 72%
17 | O=C(CC(c1cccs1)N1Cc2ccccc2C1=O)Nc1ccc(Cl)cc1 (stereo not given) | 129%
18 | COc1ccc(-c2nc(C)c(CCNC(=O)c3ccc(C(F)(F)F)cc3)s2)cc1OC | -4% (active)
19 | CCOc1cccc2cc(-c3nc4sc5c(c4c(=O)[nH]3)CCC(C)C5)c(=O)oc12 (stereo not given) | 119%
20 | O=C(Cc1ccc(F)cc1)NC1CC(=O)N(c2ccccc2)C1 (stereo not given) | 72%
21 | Cc1cc(C)nc(SC2=CS(=O)(=O)c3ccccc32)n1 | 99%
22 | COC(=O)c1cc2oc3ccccc3c2n1Cc1ccc(Cl)cc1 | 21%
23 | O=C(Nc1ccccc1C(F)(F)F)c1cc(-c2ccc3c(c2)OCCO3)on1 | 113%
24 | COc1ccc(O)c(C2Nc3ccccc3-n3c(-c4ccccc4)c4c(=O)n(C)c(=O)n(C)c4c32)c1 (stereo not given) | -6% (active)
25 | CCOc1ccccc1C(=O)N(Cc1cc(OC)c(OC)c(OC)c1)c1ccccn1 | 82%
26 | COc1ccc(/C=C/c2noc(-c3ccccc3O)n2)cc1OC | 136%
27 | Cc1ccc2cccc(NC(=O)C(C)Oc3ccc(C)c(C)c3)c2n1 (stereo not given) | 83%
28 | COc1cc(OC)c(NS(=O)(=O)c2c(C(=O)N3CCCCCC3)c(C)n(C)c2C)cc1Cl | 54%
29 | Cc1c(Cl)cccc1NC(=O)Nc1ccc2snnc2c1 | 24% (active)
30 | O=C(Nc1cccc(C(=O)N2CCN(c3ccccc3F)CC2)c1)c1nsc2ccccc12 | 67%
